Results published in PMC7862700, “An all-to-all approach to the identification of sequence-specific readers for epigenetic DNA modifications on cytosine”.

Key:
Assay in all cases: DAPPL (digital affinity profiling via proximity ligation, sequencing); 10 mM Tris-HCl pH 7.5, 50 mM NaCl, 1 mM DTT, 4% glycerol, room temperature, 30 min; GST-TFs on glutathione beads, 16-mer random dsDNA library, 0.1% formaldehyde crosslink after washing; high values mean tight binding
Settings in all cases: protein: recombinant; tags: N-terminal GST; dsDNA, one strand shown
FLI1 = molecular target: T1, FLI1 (Homo sapiens, UniProt Q01543 1-452)
T1 sequence: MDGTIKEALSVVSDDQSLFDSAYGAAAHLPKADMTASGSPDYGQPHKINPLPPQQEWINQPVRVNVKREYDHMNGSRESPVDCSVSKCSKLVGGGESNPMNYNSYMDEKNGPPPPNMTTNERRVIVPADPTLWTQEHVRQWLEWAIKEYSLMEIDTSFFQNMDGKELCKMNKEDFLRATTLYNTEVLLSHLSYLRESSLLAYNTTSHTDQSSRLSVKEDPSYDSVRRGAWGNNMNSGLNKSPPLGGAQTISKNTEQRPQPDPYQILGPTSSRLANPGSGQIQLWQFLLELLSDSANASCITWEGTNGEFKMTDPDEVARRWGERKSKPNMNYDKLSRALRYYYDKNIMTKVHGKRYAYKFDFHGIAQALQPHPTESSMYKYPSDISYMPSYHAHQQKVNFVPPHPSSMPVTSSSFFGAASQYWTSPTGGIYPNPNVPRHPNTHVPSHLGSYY
Procedure, shortened: (§1)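 The binding signal reported is, for every hexamer, its read frequency for a factor over its read frequency for the tag-only sample. Reads came from pools of yeast-expressed, GST-fused human transcription factors on glutathione beads, barcoded with DNA and mixed with that sample, which were incubated with 200 nmole of a random double-stranded 16-mer DNA library in Tris/NaCl/DTT/glycerol buffer at room temperature for 30 min. After washing, the pools were crosslinked with 0.1% formaldehyde, proximity-ligated with BsaI/T4 ligase for 1 h at 37 °C, PCR-amplified and sequenced on an Illumina NextSeq500.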

ELK1 = molecular target: T2, ELK1 (Homo sapiens, UniProt P19419 1-428)
T2 sequence: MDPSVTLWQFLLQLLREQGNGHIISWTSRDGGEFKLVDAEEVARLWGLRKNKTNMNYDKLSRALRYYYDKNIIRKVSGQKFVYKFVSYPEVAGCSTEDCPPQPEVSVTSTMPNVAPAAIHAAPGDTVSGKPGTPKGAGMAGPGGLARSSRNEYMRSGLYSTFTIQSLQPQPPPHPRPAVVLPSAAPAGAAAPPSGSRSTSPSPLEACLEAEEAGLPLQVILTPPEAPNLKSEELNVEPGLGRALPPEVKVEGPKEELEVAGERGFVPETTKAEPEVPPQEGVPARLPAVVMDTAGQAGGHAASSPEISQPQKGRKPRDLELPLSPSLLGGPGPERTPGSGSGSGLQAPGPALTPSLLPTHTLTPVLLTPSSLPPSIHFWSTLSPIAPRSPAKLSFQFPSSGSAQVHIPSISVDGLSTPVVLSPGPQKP
Procedure, shortened: as §1

GABPA = molecular target: T3, GABPA (Homo sapiens, UniProt Q06546 1-454)
T3 sequence: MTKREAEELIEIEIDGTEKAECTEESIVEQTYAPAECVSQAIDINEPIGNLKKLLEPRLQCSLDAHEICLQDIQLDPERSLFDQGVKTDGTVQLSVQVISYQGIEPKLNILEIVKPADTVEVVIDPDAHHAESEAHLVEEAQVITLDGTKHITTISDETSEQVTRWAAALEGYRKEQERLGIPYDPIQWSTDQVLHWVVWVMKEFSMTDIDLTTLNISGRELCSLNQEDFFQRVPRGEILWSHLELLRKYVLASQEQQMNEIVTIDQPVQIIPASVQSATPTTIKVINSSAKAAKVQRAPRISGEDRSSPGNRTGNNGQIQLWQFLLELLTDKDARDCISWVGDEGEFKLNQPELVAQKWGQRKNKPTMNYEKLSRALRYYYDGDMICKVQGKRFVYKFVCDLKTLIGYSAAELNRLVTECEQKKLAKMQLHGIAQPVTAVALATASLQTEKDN
Procedure, shortened: as §1

ERG = molecular target: T4, ERG (Homo sapiens, UniProt P11308 1-479)
T4 sequence: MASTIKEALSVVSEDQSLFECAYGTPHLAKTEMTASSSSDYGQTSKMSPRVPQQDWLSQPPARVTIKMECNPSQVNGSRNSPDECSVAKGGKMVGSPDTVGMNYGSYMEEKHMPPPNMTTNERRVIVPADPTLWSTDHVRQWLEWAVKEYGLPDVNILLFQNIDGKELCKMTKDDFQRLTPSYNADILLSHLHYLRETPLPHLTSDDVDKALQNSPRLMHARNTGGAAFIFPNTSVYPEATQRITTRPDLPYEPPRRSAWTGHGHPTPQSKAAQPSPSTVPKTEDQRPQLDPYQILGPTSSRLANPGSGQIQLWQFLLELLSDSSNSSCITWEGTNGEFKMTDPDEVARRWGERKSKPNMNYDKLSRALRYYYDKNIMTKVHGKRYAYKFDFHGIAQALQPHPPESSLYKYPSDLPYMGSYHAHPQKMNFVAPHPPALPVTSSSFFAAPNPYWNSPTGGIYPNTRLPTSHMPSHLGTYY
Procedure, shortened: as §1

ELF1 = ELF1 (Homo sapiens, UniProt P32519 1-619)
Sequence of ELF1 (P32519 whole entry): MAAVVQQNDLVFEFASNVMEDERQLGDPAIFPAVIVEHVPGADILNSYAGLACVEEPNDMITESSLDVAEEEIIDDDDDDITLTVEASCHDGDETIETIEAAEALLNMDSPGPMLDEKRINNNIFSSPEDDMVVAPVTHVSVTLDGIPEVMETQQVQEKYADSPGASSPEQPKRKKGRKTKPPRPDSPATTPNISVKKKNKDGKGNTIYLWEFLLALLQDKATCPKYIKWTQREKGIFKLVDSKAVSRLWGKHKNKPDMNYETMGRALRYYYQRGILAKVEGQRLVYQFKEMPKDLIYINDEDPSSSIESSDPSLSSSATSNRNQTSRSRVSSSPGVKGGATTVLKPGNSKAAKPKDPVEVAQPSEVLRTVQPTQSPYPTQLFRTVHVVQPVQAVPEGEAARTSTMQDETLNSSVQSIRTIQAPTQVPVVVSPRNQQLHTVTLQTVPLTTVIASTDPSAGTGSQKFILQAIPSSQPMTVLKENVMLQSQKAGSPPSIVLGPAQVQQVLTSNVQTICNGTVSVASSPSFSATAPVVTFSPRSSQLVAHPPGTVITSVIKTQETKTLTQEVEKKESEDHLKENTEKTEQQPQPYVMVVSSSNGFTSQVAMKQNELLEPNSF
Procedure, shortened: as §1

EHF = molecular target: T5, EHF (Homo sapiens, UniProt Q9NZC4 1-300)
T5 sequence: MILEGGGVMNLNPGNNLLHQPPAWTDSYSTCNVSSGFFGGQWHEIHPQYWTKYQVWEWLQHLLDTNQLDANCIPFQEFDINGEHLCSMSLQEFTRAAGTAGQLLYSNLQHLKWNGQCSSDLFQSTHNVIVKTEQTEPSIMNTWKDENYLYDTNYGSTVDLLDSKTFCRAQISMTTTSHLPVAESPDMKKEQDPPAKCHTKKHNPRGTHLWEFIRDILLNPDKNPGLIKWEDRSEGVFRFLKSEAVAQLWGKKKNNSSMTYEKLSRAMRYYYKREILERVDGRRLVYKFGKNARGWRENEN
Procedure, shortened: as §1

SPI1 = SPI1 (Homo sapiens, UniProt P17947 1-270)
Procedure, shortened: as §1

SPIB = SPIB (Homo sapiens, UniProt Q01892 1-262)
Sequence of SPIB (Q01892 whole entry): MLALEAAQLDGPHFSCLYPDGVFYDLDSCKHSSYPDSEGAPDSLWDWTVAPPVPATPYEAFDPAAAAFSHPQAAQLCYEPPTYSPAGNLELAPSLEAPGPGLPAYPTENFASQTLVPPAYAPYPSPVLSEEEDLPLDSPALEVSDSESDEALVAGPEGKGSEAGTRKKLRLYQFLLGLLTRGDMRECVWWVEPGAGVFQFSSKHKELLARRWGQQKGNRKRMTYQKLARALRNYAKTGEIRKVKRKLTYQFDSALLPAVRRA
Procedure, shortened: as §1

ELK3 = molecular target: T6, ELK3 (Homo sapiens, UniProt P41970 1-407)
T6 sequence: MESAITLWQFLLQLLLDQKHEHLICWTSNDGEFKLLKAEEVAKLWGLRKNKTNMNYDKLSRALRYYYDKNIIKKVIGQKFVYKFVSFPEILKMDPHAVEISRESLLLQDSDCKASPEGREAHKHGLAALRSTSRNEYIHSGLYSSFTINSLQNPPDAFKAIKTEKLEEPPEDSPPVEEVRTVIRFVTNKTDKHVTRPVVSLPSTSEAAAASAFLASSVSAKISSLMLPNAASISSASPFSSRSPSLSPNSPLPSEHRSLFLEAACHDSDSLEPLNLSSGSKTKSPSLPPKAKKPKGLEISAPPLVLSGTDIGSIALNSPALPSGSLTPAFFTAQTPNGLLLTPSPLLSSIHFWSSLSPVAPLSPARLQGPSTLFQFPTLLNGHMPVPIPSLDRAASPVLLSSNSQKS
Procedure, shortened: as §1

Sequence | binding signal (FLI1) | binding signal (ELK1) | binding signal (GABPA) | binding signal (ERG) | binding signal (ELF1) | binding signal (EHF) | binding signal (SPI1) | binding signal (SPIB) | binding signal (ELK3)
TTATGA | 1.15 fold enrichment (6-mer frequency, TF over GST control) | 1.15 fold enrichment (6-mer frequency, TF over GST control) | 1.22 fold enrichment (6-mer frequency, TF over GST control) | 1.08 fold enrichment (6-mer frequency, TF over GST control) | 1.19 fold enrichment (6-mer frequency, TF over GST control) | 1.16 fold enrichment (6-mer frequency, TF over GST control) | 1.15 fold enrichment (6-mer frequency, TF over GST control) | 1.14 fold enrichment (6-mer frequency, TF over GST control) | 1.22 fold enrichment (6-mer frequency, TF over GST control)
TTCTCG | 1.51 fold enrichment (6-mer frequency, TF over GST control) | 1.43 fold enrichment (6-mer frequency, TF over GST control) | 1.55 fold enrichment (6-mer frequency, TF over GST control) | 1.38 fold enrichment (6-mer frequency, TF over GST control) | 1.36 fold enrichment (6-mer frequency, TF over GST control) | 1.34 fold enrichment (6-mer frequency, TF over GST control) | 1.42 fold enrichment (6-mer frequency, TF over GST control) | 1.46 fold enrichment (6-mer frequency, TF over GST control) | 1.44 fold enrichment (6-mer frequency, TF over GST control)
CAATTC | 1.33 fold enrichment (6-mer frequency, TF over GST control) | 1.27 fold enrichment (6-mer frequency, TF over GST control) | 1.19 fold enrichment (6-mer frequency, TF over GST control) | 1.29 fold enrichment (6-mer frequency, TF over GST control) | 1.25 fold enrichment (6-mer frequency, TF over GST control) | 1.24 fold enrichment (6-mer frequency, TF over GST control) | 1.24 fold enrichment (6-mer frequency, TF over GST control) | 1.44 fold enrichment (6-mer frequency, TF over GST control) | 1.2 fold enrichment (6-mer frequency, TF over GST control)
TCGCCT | 1.32 fold enrichment (6-mer frequency, TF over GST control) | 1.36 fold enrichment (6-mer frequency, TF over GST control) | 1.2 fold enrichment (6-mer frequency, TF over GST control) | 1.31 fold enrichment (6-mer frequency, TF over GST control) | 1.21 fold enrichment (6-mer frequency, TF over GST control) | 1.34 fold enrichment (6-mer frequency, TF over GST control) | 1.16 fold enrichment (6-mer frequency, TF over GST control) | 1.23 fold enrichment (6-mer frequency, TF over GST control) | 1.15 fold enrichment (6-mer frequency, TF over GST control)
TAAGAT | 1.17 fold enrichment (6-mer frequency, TF over GST control) | 1.26 fold enrichment (6-mer frequency, TF over GST control) | 1.19 fold enrichment (6-mer frequency, TF over GST control) | 1.21 fold enrichment (6-mer frequency, TF over GST control) | 1.24 fold enrichment (6-mer frequency, TF over GST control) | 1.3 fold enrichment (6-mer frequency, TF over GST control) | 1.21 fold enrichment (6-mer frequency, TF over GST control) | 1.31 fold enrichment (6-mer frequency, TF over GST control) | 1.2 fold enrichment (6-mer frequency, TF over GST control)
CTCAAG | 1.29 fold enrichment (6-mer frequency, TF over GST control) | 1.17 fold enrichment (6-mer frequency, TF over GST control) | 1.14 fold enrichment (6-mer frequency, TF over GST control) | 1.18 fold enrichment (6-mer frequency, TF over GST control) | 1.18 fold enrichment (6-mer frequency, TF over GST control) | 1.21 fold enrichment (6-mer frequency, TF over GST control) | 1.22 fold enrichment (6-mer frequency, TF over GST control) | 1.2 fold enrichment (6-mer frequency, TF over GST control) | 1.32 fold enrichment (6-mer frequency, TF over GST control)
TATTCT | 1.45 fold enrichment (6-mer frequency, TF over GST control) | 1.28 fold enrichment (6-mer frequency, TF over GST control) | 1.43 fold enrichment (6-mer frequency, TF over GST control) | 1.31 fold enrichment (6-mer frequency, TF over GST control) | 1.33 fold enrichment (6-mer frequency, TF over GST control) | 1.39 fold enrichment (6-mer frequency, TF over GST control) | 1.31 fold enrichment (6-mer frequency, TF over GST control) | 1.19 fold enrichment (6-mer frequency, TF over GST control) | 1.33 fold enrichment (6-mer frequency, TF over GST control)
